Here are results for 90 compounds from PubChem BioAssay AID743445 (Broad Institute, 2014).

Out of some 310,000 compounds screened, about 1,700 (0.55%) were called active. This is one part of a sample in which actives are shown more often than they occur. Values without a mark were called inactive. No stated cut-off is given here; in the data, active means inhibition above about 50%; inactive means the rest.

Histone-lysine N-methyltransferase NSD2 (Homo sapiens), sequence (O96028 whole entry, looked up): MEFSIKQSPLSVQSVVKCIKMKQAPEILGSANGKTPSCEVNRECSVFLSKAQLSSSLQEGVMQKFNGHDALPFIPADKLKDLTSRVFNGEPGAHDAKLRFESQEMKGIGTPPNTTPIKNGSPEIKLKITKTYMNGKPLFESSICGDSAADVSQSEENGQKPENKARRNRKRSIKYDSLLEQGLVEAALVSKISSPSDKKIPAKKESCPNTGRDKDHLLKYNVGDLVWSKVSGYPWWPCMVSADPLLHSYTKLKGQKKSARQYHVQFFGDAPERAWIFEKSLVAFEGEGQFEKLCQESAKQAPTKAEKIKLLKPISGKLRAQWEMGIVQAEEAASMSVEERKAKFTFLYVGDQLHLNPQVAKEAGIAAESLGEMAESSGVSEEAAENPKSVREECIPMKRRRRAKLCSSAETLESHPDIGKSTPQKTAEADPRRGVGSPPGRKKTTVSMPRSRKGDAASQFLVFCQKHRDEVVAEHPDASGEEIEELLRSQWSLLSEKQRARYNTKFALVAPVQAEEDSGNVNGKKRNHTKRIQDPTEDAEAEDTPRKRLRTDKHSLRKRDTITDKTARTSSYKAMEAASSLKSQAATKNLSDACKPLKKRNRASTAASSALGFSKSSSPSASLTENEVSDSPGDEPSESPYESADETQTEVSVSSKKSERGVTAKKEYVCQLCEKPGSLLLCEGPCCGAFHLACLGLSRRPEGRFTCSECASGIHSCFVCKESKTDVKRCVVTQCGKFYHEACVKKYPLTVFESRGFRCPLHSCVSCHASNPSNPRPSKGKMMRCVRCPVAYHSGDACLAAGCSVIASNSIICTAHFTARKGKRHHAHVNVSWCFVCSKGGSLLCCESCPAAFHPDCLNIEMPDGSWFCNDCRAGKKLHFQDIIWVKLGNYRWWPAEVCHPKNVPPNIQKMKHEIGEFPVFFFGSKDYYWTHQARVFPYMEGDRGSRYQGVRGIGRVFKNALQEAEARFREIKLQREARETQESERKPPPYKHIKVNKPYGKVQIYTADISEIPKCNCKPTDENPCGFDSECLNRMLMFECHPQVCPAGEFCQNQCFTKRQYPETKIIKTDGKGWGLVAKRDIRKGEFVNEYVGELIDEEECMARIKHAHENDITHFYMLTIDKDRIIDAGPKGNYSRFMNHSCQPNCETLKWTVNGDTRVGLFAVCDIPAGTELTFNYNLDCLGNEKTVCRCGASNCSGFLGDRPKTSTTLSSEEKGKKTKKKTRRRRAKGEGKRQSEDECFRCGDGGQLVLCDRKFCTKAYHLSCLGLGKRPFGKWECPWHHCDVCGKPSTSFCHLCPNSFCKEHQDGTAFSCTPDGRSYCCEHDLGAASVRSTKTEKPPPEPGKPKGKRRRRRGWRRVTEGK

This test addresses Histone-lysine N-methyltransferase NSD2 (Homo sapiens) (UniProt O96028). In words: NSD2 histone methyltransferase inhibitors, primary screen, biochemical, AlphaScreen, single concentration, set 2 (AID 743445). The note with it: NSD2 peptide methylation, 120 min, at 12.5 µM, active compounds read high.
In the case of `O=C(CSc1nnc(COc2ccccc2)n1Cc1ccco1)c1ccc2ccccc2c1`, the inhibition – broadly, the drop in the measured response relative to a control, in per cent – was 0.338%.
Turning to `C=CCn1c(SCC(N)=O)nnc1-c1ccccc1OC`, the inhibition was -2.46%.
Under `CC(=O)NC(c1ccccc1)c1nc(-c2cccc(C(C)C)c2)cs1` (stereo not given) stands 3.74%.
Regarding `O=C(Nc1ccc(C(=O)O)c(O)c1)c1ccccc1`, the inhibition is -0.136%.
Consider `C=CCc1cccc2cc(C(=O)NC3CCCC3)c(=O)oc12`, for which the inhibition was -2.76%.
The same measure for `Cc1ccccc1-n1nc(C)c2cc(C(=O)NC3CC3)sc21`: 0.032%; for `Cc1ccc(S(=O)(=O)N(C)C)cc1NC(=O)COC(=O)/C=C/c1cccs1`: 0.889%.
Under `COCC(C)n1c(SCC(=O)NC2CCCCC2C)nc2ccccc2c1=O` (stereo not given) stands 52.7% (active); under `CCN1CCCC1CNC(=O)c1cc2cc(OC)c(OC)cc2[nH]1` (stereo not given), 17.7%; under `CC(NCc1ccco1)C(=O)N1CCCCC1` (stereo not given), 0.508%.
Turning to `NC(Cc1ccc(F)cc1)c1csc(Nc2nncc3ccccc23)n1` (stereo not given), the inhibition is -3.48%.
For the compound `O=C(OCC(=O)N1CCN(c2ccccc2)CC1)c1ccc([N+](=O)[O-])s1`, the inhibition was 1.02%.
In the case of `Cc1ccccc1NC(=O)Cn1nnc(-c2ccccc2F)n1`, the inhibition is -1.41%.
Regarding `COC(=O)C1=C(C)N(Cc2cccc(C(F)(F)F)c2)C(=NCc2ccccc2)NC1c1ccccc1C(F)(F)F` (stereo not given), the inhibition was -2.64%.
The same measure for `Cc1nnc(SCC(=O)NCc2cccs2)[nH]c1=O`: -1.95%; for `COc1ccccc1N(C)S(=O)(=O)c1ccc(C(=O)NC2CCCCCC2)cc1`: 50.3% (active).
Take `CN(C)S(=O)(=O)c1cccc(C(=O)N/N=C\c2ccco2)c1`: the inhibition was 3.26%.
On to `Clc1ccc(C2=CSC3=Nc4cccc5cccc(c45)N23)cc1`, for which the inhibition was 125% (active).
Regarding `O=C(NCc1ccccc1)[C@@H]1CCCN1C(=O)[C@@H](NS(=O)(=O)c1ccc(F)cc1F)C1CCCCC1`, the inhibition was -1.37%.
Turning to `O=C(NCc1ccc(Cl)cc1)C1CCCN(c2nc3ccccc3o2)C1` (stereo not given), the inhibition is -10.7%.
For `CN(C)c1ccc(/C=N/Nc2cc(N3CCOCC3)nc(N3CCOCC3)n2)cc1`, the inhibition is 4.94%.
In the case of `CCOc1ccc(C(CC(=O)O)NC(=O)Cc2ccccc2)cc1OC` (stereo not given), the inhibition is 0.638%.
As for `O=C(O)c1ccccc1/C=N/Nc1ccc(S(=O)(=O)Nc2ccc(Cl)cc2)cc1[N+](=O)[O-]`, the inhibition is 14.9%.
The same measure for `CCNC(=O)C1(C)CCN(C(=O)c2ccccc2)C1` (stereo not given): -2.2%; for `Cc1ccccc1S(=O)(=O)NC(=O)C1(C)CCN1C(=O)C1(c2ccccc2)CCCC1` (stereo not given): -0.963%; for `Cc1ccc(S(=O)(=O)N(C)C)cc1NC(=O)/C=C/c1cccs1`: 57.7% (active).
For `COc1ccc(CSc2nnc(SCC(=O)Nc3ccccc3C(F)(F)F)s2)cc1`, the inhibition is 0.831%.
For `N#Cc1ccc(CSc2nnc(-c3ccccn3)n2-c2ccc(Cl)cc2)cc1`, the inhibition was 3.24%.
With `Cc1sc2ncnc(SCC(=O)Nc3ccc(CN4CCCC4)cc3)c2c1C`, the inhibition is 56.5% (active).
On to `O=C(Nc1ccc(N2CCOCC2)cc1)C1=COCCO1`, for which the inhibition is -0.182%.
Regarding `Cc1[nH][nH]c(=O)c1C(c1ccc(-c2ccc(Cl)cc2)o1)c1c(C)[nH][nH]c1=O`, the inhibition was 105% (active).
For the compound `CCc1nc2ccc(C(=O)NCCNC(C)=O)cn2c1N(CC)Cc1cccc(Br)c1`, the inhibition was 1.25%.
Take `CC(=O)c1cccc(-c2cnc3c(NC=O)cc(-c4ccc(N5CCN(C)CC5)cc4)cn23)c1`: the inhibition is 2.68%.
As to `N#Cc1ccc(CSc2ncccn2)cc1`, the inhibition was 67.5% (active).
Consider `COc1ccc(C(=O)CSc2nnc(-c3cnccn3)n2-c2ccc(C)cc2)cc1`, for which the inhibition was -4.12%.
In the case of `COc1ccc(S(=O)(=O)NCCCc2ccccc2)cc1`, the inhibition was -2.03%.
`Clc1ccc(-n2c(COc3ccccc3)nnc2SCc2nc3ccccc3[nH]2)cc1`: the inhibition was 1.86%.
For the compound `Cc1cc(C)cc(-c2nnc(SCC(=O)NC3CC3)o2)c1`, the inhibition is 0.103%.
`COc1cc(C(=S)NC2CCCCC2)ccc1O`: the inhibition was 6.51%.
Turning to `O=C(Nc1ccccc1C(=O)Nc1ccc(F)cc1)c1ccccc1F`, the inhibition was 0.274%.
Turning to `COc1ccccc1-c1cc(NC(C)=O)c2ncc(-c3ccc(F)cc3)n2c1`, the inhibition was -0.432%.
For `COc1ccccc1CNC(=O)c1cc(-c2cc(F)ccc2OC)n[nH]1`, the inhibition was 4.87%.
The same measure for `CCCCCCCCC(=O)NCCOc1ccccc1`: 1.73%; for `Cc1cc(C)cc(N(CC(=O)NCCSCc2ccco2)S(C)(=O)=O)c1`: 7.95%.
As to `CCOC(=O)c1c(C)[nH]c(C(=O)NCCN2CCOCC2)c1C`, the inhibition was 74.8% (active).
In the case of `O=C(NC(c1ccc(Cl)cc1)c1cnccn1)C1CCN(Cc2ccc(Cl)cc2)CC1` (stereo not given), the inhibition is -0.128%.
As for `COC(CNC(=O)[C@H](Cc1ccccc1)NC1(C(=O)NC2CCCCC2)CCCCC1)OC`, the inhibition was -1.53%.
`Cc1ccc(/C=N/NC(=O)c2cc3ccccc3cc2O)o1`: the inhibition was 50% (active).
With `O=C(NCc1ccco1)c1nc2ncccn2n1`, the inhibition was -4.87%.
Take `O=C(CSc1nnc(-c2ccccn2)n1-c1ccc(Cl)cc1)Nc1ccccc1-c1ccccc1`: the inhibition was -2.53%.
The same measure for `Nc1nonc1-n1nnc(C(=O)N/N=C/C2CCCCC2)c1-c1ccccc1`: 4.38%.
Turning to `Cc1sc2ncnc(SCC(=O)NC3CCS(=O)(=O)C3)c2c1C` (stereo not given), the inhibition was -1.67%.
`CCc1ccccc1NC(=O)CSc1nnc(-c2cccs2)o1`: the inhibition is 3.02%.
Consider `COc1ccc(NC(=O)C2(C)Cc3c(-c4cccc(NC(C)=O)c4)ccnc3O2)cc1OC` (stereo not given), for which the inhibition is 1.97%.
As for `Nc1ccn([C@@H]2O[C@H](C(=O)N[C@H]3CCCCNC3=O)[C@@H](O)[C@H]2O)c(=O)n1`, the inhibition was -3.79%.
For `CCNC(=O)C1(C)CCCN(C(=O)c2c(C)noc2C)C1` (stereo not given), the inhibition is -2.53%.
The same measure for `CC(=O)c1cc(-c2ccccc2)n(CCC(=O)NC2CCCCCC2)c1C`: 1.47%.
For the compound `Cn1ncc2c(Nc3cccc4ccccc34)ncnc21`, the inhibition was 58.9% (active).
`CCCCN1CCN(C(=O)c2ccc3c(c2)NC(=O)C(C)(C)O3)CC1`: the inhibition is 8.11%.
The same measure for `O=C(NC1=CC(=O)c2ccccc2C1=O)c1ccccc1`: 40.2%; for `O=C(CNS(=O)(=O)c1ccccc1F)N1CCN(c2ccccn2)CC1`: -3.13%; for `CS(=O)(=O)N(CC(=O)NCc1ccco1)c1ccc2c(c1)OCO2`: 65.1% (active).
Consider `CCCC(=O)N1CCC1(C)C(=O)NCc1ccc(C(C)C)cc1` (stereo not given), for which the inhibition is 0.789%.
The same measure for `CCOC(=O)C1(Cc2ccccc2)CCN(Cc2cn(C(C)=O)c3ccccc23)CC1`: 3.51%.
For `COC(=O)c1ccccc1-n1cc(COC(=O)NCCc2ccccc2)nn1`, the inhibition is -1.58%.
In the case of `C[C@H]1CCC/C=C/C(=O)c2c(O)cc(O)cc2CC(=O)O1`, the inhibition was 5.2%.
`Cc1occc1C(=O)N/N=C/c1ccc(-c2cccc([N+](=O)[O-])c2)o1`: the inhibition is 1.62%.
Under `C/C(=N/NC(=O)CCc1ccccc1)c1ccco1` stands 51.2% (active).
For the compound `COc1ccccc1CCNC(=O)C1CCN(c2nc(C)cc(C)n2)CC1`, the inhibition is -3.97%.
For the compound `Cc1ccnc(N2CCCC(C(=O)NC3CC3)C2)n1` (stereo not given), the inhibition is -1.73%.
Take `CC1(C(=O)Nc2cccc(Oc3ccccc3)c2)CCN1Cc1ccccc1Cl` (stereo not given): the inhibition is -0.732%.
For `Cc1ccc(NC(=O)c2cc(C)nn2-c2ccccc2)c(C)c1`, the inhibition is -1.54%.
Consider `CCOc1cc2ccccc2cc1C(=O)Nc1ccccn1`, for which the inhibition is -0.208%.
`COc1cc(C(=O)OCc2ccc([N+](=O)[O-])cc2)cc(OC)c1OC`: the inhibition is -0.924%.
Under `Cc1nn(-c2ccccc2)c(Cl)c1/C=N/NC(=O)c1nn(C)cc1[N+](=O)[O-]` stands 6.06%; under `CCN1CCCC1Cn1cnc2c([nH]c3cc(OC)ccc32)c1=O` (stereo not given), -4.76%.
As for `CCN(CC)S(=O)(=O)c1ccc(N2CCOCC2)c(NC(=O)C2COc3ccccc3O2)c1` (stereo not given), the inhibition is -0.001%.
With `Cc1ccc(-c2ccc(/C=N/NC(=O)CN3CCOCC3)o2)cc1[N+](=O)[O-]`, the inhibition was 59.9% (active).
On to `COc1cccc(CSc2nnc(-c3cccnc3)n2Cc2ccccc2)c1`, for which the inhibition was 2.07%.
Under `COc1ccc(-c2cc(-c3nnc(SCc4ccc([N+](=O)[O-])cc4)n3N)[nH]n2)cc1` stands -2.18%.
Take `O=C(NCCCN1CCOCC1)c1cc(-c2cccc(O)c2)on1`: the inhibition was -0.66%.
Consider `O=C(N/N=C/c1cccnc1)c1cc2ccccc2cc1O`, for which the inhibition was 4.16%.
For `CCN1CCCC1CNc1ncnc2c1[nH]c1ccc(F)cc12` (stereo not given), the inhibition was 74.6% (active).
`CCNC(=O)C1(C)CCCN(C(=O)c2ccc3ccccc3n2)C1` (stereo not given): the inhibition is 104% (active).
For the compound `COc1ccc(-n2c(SCC(=O)Nc3ccccc3-c3ccccc3)nnc2-c2cccnc2)cc1`, the inhibition is 3.15%.
Regarding `CN(CCc1ccccc1)C(=O)Cn1nc(-c2ccccc2)ccc1=O`, the inhibition was 4.36%.
Turning to `CCC1=[N+]([O-])C(C)(/C(C)=N\O)N(O)C1(C)C` (stereo not given), the inhibition is 96.5% (active).
Turning to `COC(=O)/C=C/C(=O)NCc1ccco1`, the inhibition is 0.685%.
`CC(=O)Oc1ccc2c(c1)C(=O)c1ccccc1C2=O`: the inhibition was 4.31%.
For the compound `Cc1cc(NS(=O)(=O)c2ccc(NC(=O)CSc3nnc(SCc4ccc(F)cc4)s3)cc2)nc(C)n1`, the inhibition was 1.71%.
